Screening results deposited in PubChem by National Center for Advancing Translational Sciences (NCATS).
Only some compounds are listed: those with a hit (about 21% of all), similar ones and a draw of the others.
DT40 TDP1 CPT – DT40-hTDP1 cell growth loss with CPT; chicken DT40 Tdp1-/-;hTDP1 cells + 20 nM CPT, ATP luminescence, 48 h; Potency, µM (top dose mostly 46.2 µM), inactives show top-dose activity change, negative = growth inhibition, hits mostly inhibitors; actives 12% (n = 420,000); note: potency is the fitted concentration of half-maximal effect; % is set by controls: 0 for no effect and ±100 for the full control effect; nearly all actives have a fitted effect of over 55% in size
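Chicken DT40 Tdp1-/- cells complemented with human TDP1, 400 cells/well, exposed to compounds plus 20 nM camptothecin for at least 48 h at 37 C; viability read as ATP content by CellTiter-Glo luminescence.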
ClpP mod – qHTS Assay for Activators of ClpP; purified B. subtilis ClpP, FRET peptide cleavage, 20 min; Potency, µM (titrated, usually from 57.5 µM), without a hit: at the highest dose activity change, negative = active; actives 1.9% (n = 340,000); ATP-dependent Clp protease proteolytic subunit (Bacillus subtilis (strain 168)), P80244; active = well fitted falling curve with a large enough effect; inconclusive = small, poorly fitted or top-dose-only effect; inactive = no such curve, though single readings can be large or run the other way; note: potency is the fitted concentration of half-maximal effect; the source files actives as falling curves though it sought activators and does not explain the sign; nearly all actives have a fitted effect of over 65% in size
Target sequence (P80244 whole entry, looked up): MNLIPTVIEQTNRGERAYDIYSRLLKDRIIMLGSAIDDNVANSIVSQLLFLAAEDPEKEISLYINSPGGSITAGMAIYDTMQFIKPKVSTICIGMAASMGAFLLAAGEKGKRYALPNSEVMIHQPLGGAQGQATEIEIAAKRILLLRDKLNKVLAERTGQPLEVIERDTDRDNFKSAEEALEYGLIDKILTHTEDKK
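Buffer: 100 mM Tris/HCl pH8, 100 mM KCl, 0.05% low protease BSA, 2.5% glycerol, 0.01% Tween-20. ClpP 10 microg/mL final; 20 min RT; delta FRET normalized to ADEP and DMSO controls.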
DRD3 agonist – agonists of human D3 dopamine receptor; P35462; D3R DiscoveRx beta-arrestin cells, luminescence, 90 min; max activation, %; actives 0.58% (n = 410,000); AID 652048; in the data active = max activation above about 30%; note: 0% is about no effect
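Cells at 1500/well, incubated overnight, then treated with pinned compounds (dopamine as control) for 90 min at 37 degrees C. DiscoveRx reagent added for 30 - 60 minutes at room temperature; luminescence read.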
DRD3 antagonist – D3 dopamine receptor (human) antagonism. P35462. D3R cells, DiscoveRx beta-arrestin luminescence, antagonist mode; stronger effect = lower value. max response, negative = inhibition, %. actives 2.5% (n = 360,000); in the data active = max response below about -50%; inconclusive = no clear call, values can overlap the other calls; note: % is set by controls: 0 for no effect and ±100 for the full control effect
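Cells plated overnight at 1500 cells/well, then exposed to library compounds with dopamine controls for 90 minutes at 37 degrees C. DiscoveRx reagent added for 30–60 minutes at room temperature; luminescence read, quantitative HTS format.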
DT40 TDP1 no CPT – qHTS for Inhibitors of human tyrosyl-DNA phosphodiesterase 1 (TDP1): qHTS in cells in absence of CPT. actives 15% (n = 420,000). Potency, µM (highest dose often 46.2 µM), for inactives: top-dose activity change, negative = growth inhibition, actives largely listed as inhibitors. DT40 Tdp1-/- hTDP1 cells, no CPT, ATP luminescence, 48 h; note: potency is the fitted concentration of half-maximal effect; % is set by controls: 0 for no effect and ±100 for the full control effect; nearly all actives have a fitted effect of over 55% in size
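Chicken DT40 Tdp1-/- cells complemented with human TDP1, screened without camptothecin (DMSO vehicle only), 400 cells/well. Compounds pin-transferred, cells incubated at 37 °C for at least 48 hr. Growth read as ATP-dependent luminescence (CellTiter-Glo, 30 min at RT).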
IL1B secr inh – blocks inflammasome-driven IL-1 beta release; actives 4.7% (n = 360,000); AID 743279; THP-1 LPS/ATP IL-1B secretion, AlphaLISA, 16 h; stronger effect = lower value; activity change, % at 57.5 µM; in the data active = activity change below about -50%; inconclusive = mostly about -30% to -49%; note: % is set by controls: 0 for no effect and ±100 for the full control effect
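Secreted IL-1B measured by AlphaLISA bead assay after 16 h compound exposure of THP-1 cells; compounds (final up to 57.5 uM) added 1 h before LPS (250 ng/mL) and ATP (1.25 mM) stimulation; lower signal means less secretion.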
* = called active by the depositor; ? = inconclusive; · = no result given. Unless noted, calls come from the whole dose curve; as a rule, active = well fitted inhibition curve with a large enough effect; inconclusive = small, poorly fitted or top-dose-only effect; inactive = flat fitted curve, though single readings scatter.

SMILES	DT40 TDP1 CPT	ClpP mod	DRD3 agonist	DRD3 antagonist	DT40 TDP1 no CPT	IL1B secr inh
O=C(NCC(c1ccco1)N1CCc2ccccc21)c1ccccc1F (centres undefined)	-29.6%	-2.7%	-0.4	16.4	?	-15.8
COc1ccc(-c2csc(NC(=O)CCS(=O)(=O)c3ccccc3)n2)c(OC)c1	?	3.6%	0.7	12.9	8.2µM*	-87.6*
CCOc1ccc(CCN2C(=O)C(=O)N([C@@H](CC(C)C)CN3CCC[C@H]3CN3C(=O)C(=O)NC[C@@H]3CC(C)C)C[C@@H]2Cc2ccccc2)cc1	?	-1.0%	-2.7	-1.8	?	-92.3*
CCC(=O)c1cn(CC(=O)Nc2c(C)cccc2C)c2ccccc12	-15.4%	-2.9%	-10.6	-12.7	-7.8%	0.0
O=C1c2cc([N+](=O)[O-])cc3cc([N+](=O)[O-])cc(c23)C(=O)N1c1ccccn1	20.6µM*	-4.8%	-40.3	-76.4*	18.4µM*	-99.7*
COc1cc(Cl)c(NS(=O)(=O)c2ccc(-c3coc(C)n3)cc2)c(OC)c1	3.66µM*	-0.5%	2.0	·	4.11µM*	·
CC1CN(CCCCOc2ccc(Cl)c3ccccc23)CC(C)O1 (centres undefined)	?	·	-23.0	?	10.3µM*	?
COc1ccc(NC(=O)NCc2cccnc2)c(OC)c1	0.2%	-1.4%	-2.1	-4.0	1.7%	1.4
Cc1nn(C)c(C(=O)NC(=S)Nc2ccccc2Br)c1Cl	5.3%	0.6%	3.0	13.7	13.0%	?
COCCCNC(=O)/C(C#N)=C/c1c(N2CCN(c3ccc(OC)cc3)CC2)nc2c(C)cccn2c1=O	23.1µM*	0.0%	3.3	15.2	14.6µM*	-22.9
CCOc1ccc(S(=O)(=O)N2CCN(C(=O)c3oc4ccc(OC)cc4c3C)CC2)cc1	?	·	7.8	3.4	?	?
COCCN=c1scc(-c2ccc3c(c2)NC(=O)CO3)n1/N=C(\C)c1ccc(O)cc1	?	·	-24.1	0.0	?	-60.5*
Cc1cc([N+](=O)[O-])ccc1NCc1ccccc1[N+](=O)[O-]	-14.8%	·	-1.4	-5.2	-23.8%	-70.9*
Cc1cc(C(=O)N2CCN(c3ccc(C(F)(F)F)cn3)CC2)c(C)o1	?	-4.1%	0.5	4.0	10.3µM*	-12.4
COCc1cccc(N2C(=O)CC(C3C=C(C)C4C(=O)N(c5cccc(COC)c5)C(=O)C4C3)C2=O)c1 (centres undefined)	0.9%	·	10.7	4.5	-21.4%	48.0
CC1(C)CC2CC(C)(CN2C(=S)NC(=O)c2ccccc2Cl)C1 (centres undefined)	?	0.5%	2.6	2.0	18.4µM*	16.8
CC1CCC(C(C)C)C(OCC(O)CN2CCOCC2)C1 (centres undefined)	-3.5%	-1.3%	-14.5	-21.0	-44.2%	0.0
Cn1c(=O)[nH]c(=O)c2c1nc(N1CCCC1)n2CCCSc1nc2ccccc2o1	23.1µM*	0.7%	2.0	42.3	?	11.6
CCCNc1ncnc2onc(C)c12	-21.1%	2.0%	-2.5	-6.8	?	10.8
CCC(Cn1nnc2ccccc2c1=O)NC(=O)Nc1ccccc1OC (centres undefined)	?	0.2%	-11.4	·	?	·
CCc1ccc(/C=C\C(=O)N2CCc3ccccc3C2)cc1	-1.4%	-5.3%	3.4	76.7	2.1%	?
Clc1cccc(-c2nnc(SC/C=C/c3ccccc3)n2Cc2ccco2)c1	20.6µM*	1.1%	-20.7	13.3	?	-84.4*
CN(C)C(CNC(=O)c1ccc2ccccc2n1)c1ccccc1 (centres undefined)	?	1.1%	-34.8	-6.2	18.4µM*	20.3
